Reference: PubChem BioAssay (NCI)
The panel holds about 79,000 compounds, 15% with a hit somewhere; the sample as a whole holds those more often. Calls of active or inactive are those of the source. Rule as the data show it: active = growth inhibition above about 70%; inactive = the rest.

How the values were obtained:
[1] = NCI Yeast Anticancer Drug Screen. Data for the sgs1 strain (AID 173);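 also: 0% = growth of vehicle-only control cultures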; settings: S. cerevisiae sgs1 mutant, active compounds read high
In short: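 Relative growth inhibition, referenced to vehicle, was determined in a yeast strain with a defined alteration affecting DNA damage repair or cell cycle control after compound exposure.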

[2] = NCI Yeast Anticancer Drug Screen. Data for the mlh1 rad18 strain (AID 175); settings: S. cerevisiae mlh1 rad18 strain growth inhibition, active compounds read high
In short: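 In this whole-cell yeast screen, a strain with altered DNA damage repair is challenged with compound, and its growth is measured against matched vehicle-treated controls.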

[3] = NCI Yeast Anticancer Drug Screen. Data for the rad18 strain (AID 177); settings: S. cerevisiae rad18 mutant growth inhibition, active compounds read high
In short: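 Screen uses a yeast strain with a defined lesion in DNA damage repair; compound effect is read as loss of growth compared to untreated vehicle cultures.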

[4] = NCI Yeast Anticancer Drug Screen. Data for the rad52 strain (AID 147);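 also: 0% = growth of vehicle-treated control cultures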; settings: S. cerevisiae rad52 mutant growth inhibition, active compounds read high
In short: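 Measured: yeast growth inhibition. System: strain with a defined DNA damage repair alteration. Reference: vehicle-treated control cultures.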

[5] = NCI Yeast Anticancer Drug Screen. Data for the rad50EPP+ strain (AID 151);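 also: 0% = growth of vehicle-treated control cultures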; settings: S. cerevisiae rad50 mutant strain, active compounds read high
In short: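 One strain with a rad50 alteration (rad50EPP+) was compound-treated, its growth then compared to that of vehicle controls.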

[6] = NCI Yeast Anticancer Drug Screen. Data for the rad50 strain (AID 155);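 also: 0% = growth of vehicle-only cultures of the same strain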; settings: S. cerevisiae rad50 strain growth inhibition, active compounds read high
In short: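 Vehicle-treated cultures provide the reference for the growth inhibition reported for compound-exposed, repair-deficient yeast.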

[7] = NCI Yeast Anticancer Drug Screen. Data for the mec2-1 strain (AID 157); settings: S. cerevisiae mec2-1 strain, active compounds read high
In short: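 Test agents were screened against the mec2-1 yeast strain, with defined DNA repair or cell cycle alteration. Growth was scored as inhibition against vehicle-only controls.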

[8] = NCI Yeast Anticancer Drug Screen. Data for the rad14 strain (AID 159);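 also: 0% = growth of vehicle-treated control cultures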; settings: S. cerevisiae rad14 strain growth inhibition, active compounds read high
In short: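 Inhibition of growth is reported for a repair-deficient yeast mutant following compound treatment, calculated relative to cultures that received vehicle.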

[9] = NCI Yeast Anticancer Drug Screen. Data for the sgs1 mgt1 strain (AID 161);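 also: 0% = growth of cultures given vehicle only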; settings: S. cerevisiae sgs1 mgt1 strain, active compounds read high
In short: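 Read-out: growth inhibition vs vehicle controls. Cells: mutant yeast strain deficient in DNA damage repair.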

[10] = NCI Yeast Anticancer Drug Screen. Data for the CLN2oe strain (AID 163);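 also: 0% = growth of vehicle-only control cultures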; settings: S. cerevisiae CLN2oe strain, active compounds read high
In short: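 Here, growth inhibition in a cell-cycle-altered yeast strain after compound exposure was quantified against vehicle control growth.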

[11] = NCI Yeast Anticancer Drug Screen. Data for the cln2 rad14 strain (AID 165);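 also: 0% = growth equal to vehicle treated cultures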; settings: S. cerevisiae cln2 rad14 strain, active compounds read high
In short: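 Growth of compound-exposed yeast (cln2 rad14 genotype) measured and expressed as inhibition relative to vehicle.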

[12] = NCI Yeast Anticancer Drug Screen. Data for the bub3 strain (AID 167); settings: S. cerevisiae bub3 mutant strain, active compounds read high
In short: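 Mutant yeast screening strain plus compound; vehicle-treated cultures serve as the 0% inhibition reference.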

[13] = NCI Yeast Anticancer Drug Screen. Data for the wt2 strain (AID 169); settings: S. cerevisiae wt2 strain growth inhibition, active compounds read high
In short: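 Genetically defined yeast strains from a DNA-repair/cell-cycle panel were used. Compound-exposed yeast growth was measured, and the inhibition was calculated relative to vehicle treatment.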

[14] = NCI Yeast Anticancer Drug Screen. Data for the mlh1 strain (AID 171);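 also: 0% = growth of vehicle-treated control cultures of the same strain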; settings: S. cerevisiae mlh1 strain growth inhibition, active compounds read high
In short: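 Here the genetically defined yeast mutant is grown with each compound, and the extent to which its growth falls below that of vehicle-exposed cells is reported.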

[15] = at 5.0 µM (retest, dose inferred, filed as 0.5)
[16] = at 50.0 µM (retest, dose inferred, filed as 5.0)

Measured: growth inhibition

CCN1/C(=C/c2ccc3ccccc3[n+]2CC)C=Cc2ccccc21
inactive: [3]; at 1.2 µM -5% | [3]; at 3.7 µM -4%
active: [1]; at 33.0 µM 97% | [1]; at 100.0 µM 97% | [2]; [15] 100% | [2]; [16] 99% | [2]; at 50.0 µM 90.2% | [3]; at 11.0 µM 90% | [3]; at 33.0 µM 96% | [3]; at 100.0 µM 97%

CCOC(=O)C(NC(=O)CC)(N1CCN(c2cc3c(cc2F)c(=O)c(C(=O)O)cn3C2CC2)CC1)C(F)(F)F (stereo not drawn)
inactive: [4]; at 1.2 µM 0% | [4]; at 3.7 µM 3% | [4]; at 11.0 µM 44% | [5]; at 1.2 µM -1% | [5]; at 3.7 µM 1% | [5]; at 11.0 µM 3% | [5]; at 33.0 µM 3% | [5]; at 100.0 µM 11% | [6]; at 1.2 µM 0% | [6]; at 3.7 µM 5% | [6]; [15] -10% | [6]; at 11.0 µM 47% | [6]; [16] 61% | [7]; at 1.2 µM -1% | [7]; at 3.7 µM -5% | [7]; [15] 0% | [7]; at 11.0 µM 1% | [7]; at 33.0 µM 47% | [7]; [16] 6% | [8]; at 1.2 µM 0% | [8]; at 3.7 µM 2% | [8]; at 11.0 µM 6% | [8]; at 33.0 µM 29% | [9]; [15] -2% | [9]; [16] 15% | [9]; at 50.0 µM 28.6% | [10]; at 1.2 µM 1% | [10]; at 3.7 µM 3% | [10]; at 11.0 µM -3% | [10]; at 33.0 µM 21% | [11]; [15] 1% | [11]; [16] -1% | [11]; at 50.0 µM 45.6% | [12]; at 1.2 µM -40% | [12]; at 3.7 µM 0% | [12]; [15] -14% | [12]; at 11.0 µM 0% | [12]; at 33.0 µM 18% | [12]; [16] 2% | [13]; at 1.2 µM -1% | [13]; at 3.7 µM -4% | [13]; at 11.0 µM -2% | [13]; at 33.0 µM 10% | [14]; at 1.2 µM -1% | [14]; at 3.7 µM 0% | [14]; at 11.0 µM 0% | [14]; at 33.0 µM 16% | [1]; at 1.2 µM 0% | [1]; at 3.7 µM 1% | [1]; at 11.0 µM 4% | [1]; at 33.0 µM 28% | [2]; [15] -3% | [2]; [16] 21% | [3]; at 1.2 µM -2% | [3]; at 3.7 µM -2% | [3]; at 11.0 µM 0% | [3]; at 33.0 µM 23%
active: [4]; at 33.0 µM 91% | [4]; at 100.0 µM 97% | [6]; at 33.0 µM 90% | [6]; at 50.0 µM 91.5% | [6]; at 100.0 µM 97% | [7]; at 50.0 µM 84.1% | [7]; at 100.0 µM 96% | [8]; at 100.0 µM 91% | [10]; at 100.0 µM 86% | [12]; at 50.0 µM 79.1% | [12]; at 100.0 µM 91% | [13]; at 100.0 µM 84% | [14]; at 100.0 µM 85% | [1]; at 100.0 µM 88% | [2]; at 50.0 µM 74.5% | [3]; at 100.0 µM 91%
